Compound activity (PubChem BioAssay)
ALR H2O2 inh: human ALR oxidase inhibition via reduced H2O2. P55789. purified ALR, DTT oxidation, H2O2 HRP-luminol luminescence. inhibition, % (concentration not given with the values). actives 3.8% (n = 290,000). AID 485317;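 active means mean replicate inhibition above about 79%, with every replicate also reaching it, limit read from the data; inconclusive means only one of the two criteria met; inactive means mean below limit and not every replicate reaching it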
PRMT1 FP inh: PRMT1 (human) inhibition, primary screen; AID 652257; inhibition, % at 2.79 µM; recombinant PRMT1, activity-based probe fluorescence polarization; Q99873; actives 1.3% (n = 370,000);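 active means inhibition above about 21% made by adding two undisclosed values, limit read from the data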
Target sequence (Q99873 whole entry, looked up): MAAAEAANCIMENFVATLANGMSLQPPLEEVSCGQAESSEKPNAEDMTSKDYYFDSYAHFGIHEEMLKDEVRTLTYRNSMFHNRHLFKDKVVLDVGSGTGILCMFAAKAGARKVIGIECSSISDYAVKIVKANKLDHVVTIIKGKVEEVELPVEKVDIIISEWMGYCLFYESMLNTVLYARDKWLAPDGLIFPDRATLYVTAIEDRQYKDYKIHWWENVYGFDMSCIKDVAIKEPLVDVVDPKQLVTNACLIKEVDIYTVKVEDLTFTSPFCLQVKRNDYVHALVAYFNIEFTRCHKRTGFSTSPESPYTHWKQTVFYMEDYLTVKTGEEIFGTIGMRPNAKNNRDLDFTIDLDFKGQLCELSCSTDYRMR
rCAG RNA binder: molecules binding r(CAG) RNA repeats; inhibition, % at 3 µM; actives 1.3% (n = 370,000); r(CAG) RNA repeat, TO-PRO-1 dye displacement fluorescence;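 active means inhibition above the plate cutoff, the mean of all test compounds on that plate plus 3 SD, cut at about 35% in these data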;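 further: 0% = DMSO alone and 100% = 100 µM mitoxantrone as full dye displacement; higher means more dye released from RNA so lower well fluorescence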
ABHD5-PLIN5 inh: blocks binding of human ABHD5 to perilipin-5; Q00G26+Q8WTS1; Split G. princeps luciferase complementation, luminescence, 4 h; inhibition, % at 4 µM; actives 0.78% (n = 360,000);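 active means inhibition above the mean inhibition across every tested compound plus 3 SD, cut at about 22% in these data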;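 further: 0% = DMSO only wells and the 100% control is not disclosed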
Rtt109 Vps75: blocks Candida albicans Rtt109/Vps75 acetyltransferase activity. Q5AAJ8. purified Rtt109/Vps75, ThioGlo CoA-SH fluorescence, 4 h. inhibition, % at 34.9 µM. actives 0.16% (n = 330,000). AID 540336;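 active means inhibition of at least 50% in every replicate; inconclusive means best replicate reaches 50% inhibition but some replicates fall short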
Target sequence (Q5AAJ8 whole entry, looked up): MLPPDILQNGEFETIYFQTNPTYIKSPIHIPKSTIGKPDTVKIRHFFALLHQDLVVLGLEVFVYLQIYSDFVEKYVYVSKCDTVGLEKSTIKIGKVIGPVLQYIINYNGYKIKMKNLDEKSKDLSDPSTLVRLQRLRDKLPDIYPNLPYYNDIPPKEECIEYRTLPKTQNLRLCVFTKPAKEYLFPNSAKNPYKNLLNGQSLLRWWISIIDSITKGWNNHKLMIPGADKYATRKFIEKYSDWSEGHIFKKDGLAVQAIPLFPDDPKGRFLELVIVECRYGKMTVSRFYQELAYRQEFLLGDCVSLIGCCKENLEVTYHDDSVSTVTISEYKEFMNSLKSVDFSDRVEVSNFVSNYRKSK
LANA-H2B inh: blocks KSHV LANA binding to histone H2A/H2B | Q9QR71 | cell-free LANA-H2A/H2B peptide, fluorescence polarization | inhibition, % (concentration not given with the values) | actives 0.6% (n = 320,000) | AID 2629; in the data active means inhibition mostly above about 10%, no sharp cut-off; inactive means mostly below about 6.7%
The depositor's hits bear a star; ? = inconclusive; . = no result shown. Most compounds without a hit are left out; they make up all but 5.9% or so of the library.

SMILES | ALR H2O2 inh | PRMT1 FP inh | rCAG RNA binder | ABHD5-PLIN5 inh | Rtt109 Vps75 | LANA-H2B inh
CCOc1ccc2c(c1)C(C)=CC(C)(C)N2C(=O)Nc1ccccc1F | -86.2 | 20.0 | 3.0 | -5.7 | -2.5 | 1.5
Cc1ccccc1NC(=O)N1c2ccccc2CC1C (stereo not given) | 6.4 | -0.7 | -0.2 | -4.3 | . | 53.5*
Cc1cc([N+](=O)[O-])ccc1N1C(=O)c2ccc(C(=O)Nc3ccccc3C(=O)O)cc2C1=O | 97.5* | 7.9 | 23.4 | -8.9 | -19.4 | 2.4
COc1cc(/C=N/NC(=O)c2ccccc2)ccc1O | 99.8* | -2.4 | 1.2 | 0.1 | -5.7 | 0.0
COc1ccc(Cl)cc1NC(=O)c1cc(-c2ccc(C)cc2O)n[nH]1 | -1.2 | 5.8 | 1.6 | -3.0 | -2.5 | 23.1*
CN1CCN(c2nc(N3CCN(c4ccccc4)CC3)ncc2F)CC1 | 99.1* | 1.1 | -7.5 | -5.9 | -3.0 | 2.1
CCOC(=O)[C@]12CCCC3=C1N(CCC3)C(=O)[C@@H](CC(=O)NCc1ccccc1)C2 | . | -2.8 | 0.1 | . | . | .
Cc1nc2cc(C(=O)O)ccc2s1 | -1.0 | 21.4* | -2.3 | 1.6 | 1.6 | -7.2
COc1ccc(-c2csc3ncn(CC(=O)N4CCOCC4)c(=O)c23)cc1 | -10.7 | -2.2 | 2.1 | -7.5 | 2.6 | 16.5*
CC1(C)CCc2cc(-c3ccnc(=S)[nH]3)ccc2O1 | 99.8* | 7.9 | -2.0 | -4.1 | -1.5 | 3.8
COC(=O)c1ccc(OC(=O)CCN2c3ccccc3Sc3ccccc32)cc1 | 7.6 | 1.3 | 4.6 | -1.4 | -6.4 | 3.8
Cn1cnnc1Sc1ccc(/C=C(\CC(=O)O)c2nc3ccccc3s2)cc1[N+](=O)[O-] | 65.6 | 1.7 | 13.7 | 3.9 | 8.9 | 2.3
O=S(=O)(Nc1cccc2ccccc12)c1cccc2nonc12 | 17.2 | -3.8 | 9.4 | 3.7 | -13.9 | -4.6
C=CCOc1c(Br)cc(CNn2c(C)n[nH]c2=S)cc1OCC | 6.6 | 0.9 | -1.3 | -0.2 | 7.9 | -0.4
CCOC(=O)n1ccc(C(=O)Nc2ccccc2F)n1 | 96.4* | -2.3 | 1.1 | 6.6 | 5.7 | -4.6
CCOc1ccccc1NC(=O)C(NCCc1ccc(OC)cc1)c1ccccc1 (stereo not given) | -8.8 | 21.2* | -1.5 | -1.5 | -7.6 | -2.6
CC(NC(=O)c1ccc(N2CCCC2)c([N+](=O)[O-])c1)c1ccc(S(N)(=O)=O)cc1 (stereo not given) | 98.1* | 2.0 | 5.5 | -2.4 | -2.2 | 8.9
CCCS(=O)(=O)N1CCN=C1SCc1ccc(F)cc1 | 91.8* | 2.5 | -2.9 | -3.0 | 1.5 | -4.3
CCCN(CCC)C(=O)C1CC(=O)OC12CCCCC2 (stereo not given) | 1.0 | -2.1 | -4.7 | 3.0 | 3.8 | 13.2*
CCCCn1c(=O)[nH]c2c(oc3ccccc32)c1=O | 20.8 | -0.4 | 4.9 | -6.4 | -4.7 | 4.0
COc1ccccc1OCCC(=O)OCC(=O)NCc1ccc(F)cc1 | . | -3.9 | -1.3 | -2.4 | -0.1 | -0.7
Fc1ccc(-c2csc(NC3=NCCC3)n2)cc1 | 97.4* | -1.4 | -1.4 | 2.6 | -12.7 | -1.8
CN1CCS/C1=C/C=C1\SC(=S)N(CC(=O)O)C1=O | 72.9 | -77.5 | -354.3 | 10.1 | -2.6 | -149.4
NS(=O)(=O)c1ccc(N/C=C\C(=O)c2ccc(F)cc2)cc1 | -11.2 | -0.5 | -0.2 | 2.8 | -5.3 | 2.7
Cc1cc(Nc2ccccc2)n(-c2ccc(C(=O)O)cc2)n1 | 98.6* | -1.5 | 0.7 | 2.3 | 1.5 | -3.1
SMILES | ALR H2O2 inh | PRMT1 FP inh | rCAG RNA binder | ABHD5-PLIN5 inh | Rtt109 Vps75 | LANA-H2B inh
COC(=O)C1CN(Cc2cn(CCC3OCCO3)nn2)CCS(=O)(=O)N1Cc1ccc(C)cc1 (stereo not given) | . | 0.9 | 4.6 | . | . | .
COc1cc(C(O)c2nc(-c3ccc(C)c(C)c3)cs2)ccc1F (stereo not given) | . | -2.0 | 1.5 | -10.8 | . | .
CC1CCCN(S(=O)(=O)c2ccc(NC(=O)Cn3nnc(-c4ccccc4F)n3)cc2)C1 (stereo not given) | -3.9 | 0.8 | 12.5 | 22.3* | -0.7 | -4.1
COCCNC(=O)C1(C)CCN(C(=O)c2sc(-c3ccccc3)nc2C)C1 (stereo not given) | . | -6.6 | 2.2 | -10.4 | . | .
CCOC(=O)C1=C(C)NC(=S)N(C(C)=O)C1c1ccc(OC)c(OC)c1 (stereo not given) | -3.1 | -2.6 | -0.4 | 2.7 | -7.7 | 0.8
CCN(CC)CC(=O)Nc1ccc2c(c1)N(C(=O)CN(CC)CC)c1ccccc1CC2 | -11.9 | 2.9 | -8.9 | -10.3 | 1.6 | -1.4
Nc1cccc(C(=O)Nc2ccc3nc(-c4cccnc4)[nH]c3c2)c1 | 99.3* | -2.9 | 6.1 | 3.4 | 2.6 | -4.8
COc1cccc(C(NC(C)=O)c2nc(-c3ccccc3C)cs2)c1 (stereo not given) | . | -1.9 | 1.6 | 7.1 | . | .
C[C@@H]1Cn2cnc(C(=O)N(C)Cc3ccccc3)c2C(=O)N1 | . | 1.1 | -0.5 | . | . | .
Cc1cc(C)c(S(=O)(=O)Nc2cc(SCC(=O)O)c(O)c3ccccc23)cc1C | 57.3 | . | . | . | . | -0.5
Cn1c(COc2ccccc2)nnc1SCCSc1nnc(COc2ccccc2)n1C | -12.9 | 0.7 | -2.4 | -4.3 | 10.2 | 0.6
COC(=O)[C@]12C[C@H](CC(=O)NCc3cccc4ccccc34)C(=O)N(Cc3ccc4c(c3)OCO4)C1=C[C@H](COCc1ccccc1)O[C@@H]2C | . | 5.3 | 12.4 | . | . | .
O=C(Nc1ccc2c(c1)nc1n2CCSC1)c1ccccc1 | 99.2* | 20.6 | 14.7 | -7.5 | 0.0 | 3.8
Cc1c(C(=O)NNC(=O)c2csc(N3CCOCC3)n2)oc2ccc(Br)cc12 | . | -5.1 | 23.2 | -2.1 | . | .
COc1ccc(CCNC(=O)CSc2nc(O)c(CC(C)C)c(=O)[nH]2)cc1OC | 97.8* | 0.5 | 4.8 | 11.3 | 0.2 | 6.7
COc1ccc(CCNC(=O)COC(=O)CCC(=O)c2ccc(F)cc2)cc1 | 84.6* | -0.2 | -3.5 | 5.7 | 19.1 | 0.8
c1ccc2c(c1)[nH]c1c(NCC3CCCO3)ncnc12 (stereo not given) | 82.0* | -0.7 | 4.5 | 2.9 | 0.5 | 12.2
Cc1ccc(Cl)cc1Nc1nc(-c2sc(NC(=O)c3ccco3)nc2C)cs1 | . | 3.1 | 30.1 | -16.1 | 4.1 | 1.1
CCOC(=O)N1CCN(C(=O)c2cc3cc(C)ccc3[nH]2)CC1 | -5.3 | -0.3 | -4.2 | -2.6 | -10.0 | 12.8*
CN(C(=S)Nc1cccnc1)c1ccc(O)cc1 | 59.5 | 32.6* | 8.2 | -2.3 | 4.1 | -7.1
Cc1ccc(C(=O)OCC(=O)Nc2cc(C(C)(C)C)no2)c(C)c1 | -6.8 | -1.1 | 3.9 | -12.7 | 1.5 | 12.1*
Cc1ccc(N2CCN(C(=S)c3ccc(-c4cccc([N+](=O)[O-])c4)o3)CC2)cc1 | . | 23.6* | 0.8 | -2.0 | -5.8 | 6.7
CN1CCN(c2nc(Nc3ccc(F)cc3)nc(Nc3ccc(F)cc3)n2)CC1 | 90.8* | -0.4 | -4.0 | 15.3 | -10.0 | -1.6
